Assay results: PubChem BioAssay (NCI)
The panel holds about 83,000 compounds, 20% with a hit somewhere; the sample as a whole holds those more often.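 Percent growth is the endpoint: 0 to 100 indicates growth inhibition (40 means 60% inhibition), 0 means no net growth, and negative values indicate cell death.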 Unmarked numbers belong to inactive results. The source made the active and inactive calls. Rule for the calls: active = growth percent below 10; inactive = the rest.

What was measured:
Assay in all cases: NCI-60 one-dose screen, 48 h (100 = growth as untreated, 0 = no growth, -100 = all killed)
Settings in all cases: 10 µM unless noted
T-47D breast = system: T-47D breast
BT-549 breast = system: BT-549 breast
MDA-MB-435 melanoma = system: MDA-MB-435 melanoma
SW-620 colon = system: SW-620 colon
MCF7 breast = system: MCF7 breast
HCT-116 colon = system: HCT-116 colon
HCC-2998 colon = system: HCC-2998 colon
KM12 colon = system: KM12 colon

| SMILES | growth (T-47D breast) | growth (BT-549 breast) | growth (MDA-MB-435 melanoma) | growth (SW-620 colon) | growth (MCF7 breast) | growth (HCT-116 colon) | growth (HCC-2998 colon) | growth (KM12 colon) |
| --- | --- | --- | --- | --- | --- | --- | --- | --- |
| CC(=O)c1c(C)[nH]c(-c2nc3ccc(N4CCN(C)CC4)cc3[nH]2)c1-c1ccc(OCC2CCOCC2)cc1 | 29.1% | 57.1% | 23.5% | 50.6% | 6.13% (active) | 19.8% | 31.7% | 34.2% |
| CCCCC[C@H]1CC=C2C(=O)C(Cl)=C[C@@H]2CC=CCCCC(=O)O[C@@H](CCCCC)CC=C2C(=O)C(Cl)=C[C@@H]2CC=CCCCC(=O)O[C@@H](CCCCC)CC=C2C(=O)C(Cl)=C[C@@H]2CC=CCCCC(=O)O1 | 61% [8 µM] | 67.6% [8 µM] | 25.1% [8 µM] | 16.5% [8 µM] | 29.9% [8 µM] | 11.4% [8 µM] | 99.1% [8 µM] | 91.2% [8 µM] |
| COC(=O)[C@]12CC[C@@H](C)[C@H](C)[C@@H]1C1=CC[C@@H]3[C@@]4(C)C[C@@H](OC(C)=O)[C@H](OC(C)=O)[C@@](C)(COC(C)=O)[C@@H]4[C@H](O)C[C@@]3(C)[C@]1(C)CC2 | -13.6% (active) | 0.787% (active) | 17.4% | 20.7% | 5.21% (active) | 9.38% (active) | 5.84% (active) | 8.42% (active) |
| CCN(CC)c1ccc(/C=C/c2cc(C)c3ccccc3n2)cc1 | 44% | 93.2% | -6.87% (active) | 22.3% | 21.2% | 22.8% | 62.4% |  |
| Brc1ccc2[nH]cc(-c3nc(-c4c[nH]c5ncccc45)cs3)c2c1 | 59.8% | 58.7% | 40.6% | 6.36% (active) | 32.3% | 17.5% | 60.2% | 21.3% |
| C#CCn1c(C)cc(C)c(C#N)c1=O | 101% | 98% | 106% | 104% | 91.5% | 103% | 105% | 101% |
| COc1cccc(-c2nn(-c3ccccc3)cc2-c2ccnc(NCCNS(=O)(=O)c3ccccc3)c2)c1 | 4.18% (active) | 36.5% | 10.7% | 43.9% | 14.9% | 29.4% | 26.8% | 21.7% |
| Cc1cc2nc3c4cc(N)ccc4n(CCN(C)C)c3nc2cc1C | 16.1% | 45% | 14.6% | 7.31% (active) | -19.6% (active) | 5.51% (active) | 17% | 17.4% |
| COc1ccc(-c2cc(/C=C/C(=O)c3ccc(OC)c(OC)c3)[nH]n2)cc1 | 22.2% | -34.2% (active) | 21.3% | -70.5% (active) | 6.07% (active) | -40.7% (active) | 92.7% | -79.9% (active) |
| Nc1nc2c(c(=O)[nH]1)C(c1ccc3c(c1)OCO3)C=C(C(=O)O)N2 (stereo not drawn) | 106% | 91.9% | 97.7% | 106% | 92.7% | 99.4% | 104% | 110% |
| Nc1ccccc1NC(=O)c1ccc(CN2CCC/C(=C\c3ccccn3)C2=O)cc1 | 8.73% (active) | 52.9% | -42.7% (active) | 12.3% | 6.01% (active) | 5.7% (active) | 31.5% | 25.2% |
| N#Cc1c(-c2ccc(O)cc2)c2c(N)nn(-c3ccccc3)c2[nH]c1=O | 112% | 111% | 108% | 102% | 101% | 108% | 110% | 102% |
| COc1cc(/C=C/c2cc(/C=C/c3ccc(O)c(OC)c3)n(-c3ccccc3)c(=O)n2)ccc1O | 71.4% | 56.9% | 73.1% | 78.4% | 40.8% | 55.6% | 104% | 63.2% |
| COc1cc2c3c(c4c5ccccc5[nH]c4c2c(OC)c1OC)C(=O)N(O)C3=O | 19.5% | 46.2% | 56.1% | 49% | 20.4% | 16.8% | 55.3% | 53.7% |
| NCCn1cc(-c2nc(-c3c[nH]c4ncccc34)cs2)c2cc(F)ccc21 | 26.3% | 95.7% | 81.7% | 50.2% | 57.2% | 61.4% | 96.2% | 65.6% |
| COC(=O)CCCCCn1c2ccccc2c2c3c(c4c5ccccc5[nH]c4c21)C(=O)N(O)C3=O | 21.6% | 59% | 71.2% | 48.7% | 13.1% | 28.4% | 55.4% | 46.5% |
| c1cc(N2CCCC2)c2nc(-c3[nH]ncc3Nc3ncnc4[nH]ccc34)[nH]c2c1 | 0.99% (active) | -37% (active) | -80.8% (active) | 2.01% (active) | -23% (active) | -9.45% (active) | -30.4% (active) | -20.4% (active) |
| C=C(C)[C@@H]1CC[C@]2(c3nnc(-c4ccncc4)o3)CC[C@]3(C)[C@H](CC[C@@H]4[C@@]5(C)CCC(=O)NC(C)(C)[C@@H]5CC[C@]43C)[C@@H]12 | 100% | 89.8% | 101% | 103% | 92.9% | 88.8% | 103% | 98.9% |
| NC1=C(C/C(N)=N\O)C(c2ccccc2Cl)c2c(ccc3ccccc23)O1 (stereo not drawn) | 84.8% | 89.3% | 3.52% (active) | 63.1% | 68.5% | 83.8% | 97.1% | 67.5% |
| O=C1/C(=C\c2ccc(Br)o2)SC(=S)N1CCc1ccc(O)cc1 | 57.7% | 76.4% | 71.3% | 102% | 33.4% | 77.7% | 119% | 19.5% |
| C=C1C(=O)O[C@H]2[C@H]1CC/C(COC(=O)NCc1c[nH]c3ccccc13)=C\CC[C@@]1(C)O[C@@H]21 | 37.8% | 50.7% | 46.9% | 2.62% (active) | 17.1% | -12.3% (active) | 97.9% | 96.9% |
| COc1ccc(C2CC(=O)c3c(nc4ccc(Cl)cc4c3N)C2)cc1 (stereo not drawn) | 109% | 102% | 93.6% | 106% | 95.6% | 100% | 111% | 103% |
| Cc1cc(N=O)cc(C(C)(C)C)c1O | 85.4% | 97.7% | 99.4% | 94.8% | 93.6% | 88.1% | 106% | 102% |
| Cc1oc(-c2ccccc2Cl)cc1C(=O)Nc1ccc(S(N)(=O)=O)cc1 | 83.2% | 104% | 102% | 108% | 92.7% | 102% | 103% | 101% |
| N=C(N)c1ccc(-c2ccc(-c3cc(F)cc(F)c3)o2)nc1 | 86.3% | 97.4% | 90.9% | 54.2% | 66.9% | 64.2% | 96.5% | 91.5% |
| CN(C)c1ccc(-c2ccc(-c3ccc(C(=N)N)c(F)c3)s2)cc1 | -60.3% (active) | 95.7% | -95.4% (active) | -75% (active) | -69.7% (active) | -89.3% (active) | -95.4% (active) | -87.9% (active) |
| CCc1ccc(-c2ccc(Nc3ccccc3)nn2)cc1S(N)(=O)=O | 53.3% | 83.3% | 36.1% | 54.1% | 84.3% | 72.6% | 85.4% | 40.6% |
| COC(=O)[C@]12CC[C@@H](C)[C@H](C)[C@@H]1C1=CC(=O)[C@@H]3[C@@]4(C)C[C@@H](O)[C@H](O)[C@@]5(C)COC(=C45)C[C@@]3(C)[C@]1(C)CC2 | 51.2% | 53.9% | -11.3% (active) | 33.3% | 28.5% | 53.2% | 69.2% | 34.6% |
